# From PubChem
# Hits are enriched below; roughly 11% of the tested compounds scored in any of these assays.
# BAZ2B inh: BAZ2B (human) inhibition; AlphaScreen BAZ2B-H3K14Ac peptide displacement; Potency, µM (top dose mostly 114 µM), inactives show top-dose activity change, negative = inhibition, usual class: inhibitors; 360,000 tested, 4.4% active; further: on the % scale 0 is the no-effect control and ±100 the full control effect; nearly all actives have a fitted effect of over 60% in size
# Target sequence (Q9UIF8 whole entry, looked up): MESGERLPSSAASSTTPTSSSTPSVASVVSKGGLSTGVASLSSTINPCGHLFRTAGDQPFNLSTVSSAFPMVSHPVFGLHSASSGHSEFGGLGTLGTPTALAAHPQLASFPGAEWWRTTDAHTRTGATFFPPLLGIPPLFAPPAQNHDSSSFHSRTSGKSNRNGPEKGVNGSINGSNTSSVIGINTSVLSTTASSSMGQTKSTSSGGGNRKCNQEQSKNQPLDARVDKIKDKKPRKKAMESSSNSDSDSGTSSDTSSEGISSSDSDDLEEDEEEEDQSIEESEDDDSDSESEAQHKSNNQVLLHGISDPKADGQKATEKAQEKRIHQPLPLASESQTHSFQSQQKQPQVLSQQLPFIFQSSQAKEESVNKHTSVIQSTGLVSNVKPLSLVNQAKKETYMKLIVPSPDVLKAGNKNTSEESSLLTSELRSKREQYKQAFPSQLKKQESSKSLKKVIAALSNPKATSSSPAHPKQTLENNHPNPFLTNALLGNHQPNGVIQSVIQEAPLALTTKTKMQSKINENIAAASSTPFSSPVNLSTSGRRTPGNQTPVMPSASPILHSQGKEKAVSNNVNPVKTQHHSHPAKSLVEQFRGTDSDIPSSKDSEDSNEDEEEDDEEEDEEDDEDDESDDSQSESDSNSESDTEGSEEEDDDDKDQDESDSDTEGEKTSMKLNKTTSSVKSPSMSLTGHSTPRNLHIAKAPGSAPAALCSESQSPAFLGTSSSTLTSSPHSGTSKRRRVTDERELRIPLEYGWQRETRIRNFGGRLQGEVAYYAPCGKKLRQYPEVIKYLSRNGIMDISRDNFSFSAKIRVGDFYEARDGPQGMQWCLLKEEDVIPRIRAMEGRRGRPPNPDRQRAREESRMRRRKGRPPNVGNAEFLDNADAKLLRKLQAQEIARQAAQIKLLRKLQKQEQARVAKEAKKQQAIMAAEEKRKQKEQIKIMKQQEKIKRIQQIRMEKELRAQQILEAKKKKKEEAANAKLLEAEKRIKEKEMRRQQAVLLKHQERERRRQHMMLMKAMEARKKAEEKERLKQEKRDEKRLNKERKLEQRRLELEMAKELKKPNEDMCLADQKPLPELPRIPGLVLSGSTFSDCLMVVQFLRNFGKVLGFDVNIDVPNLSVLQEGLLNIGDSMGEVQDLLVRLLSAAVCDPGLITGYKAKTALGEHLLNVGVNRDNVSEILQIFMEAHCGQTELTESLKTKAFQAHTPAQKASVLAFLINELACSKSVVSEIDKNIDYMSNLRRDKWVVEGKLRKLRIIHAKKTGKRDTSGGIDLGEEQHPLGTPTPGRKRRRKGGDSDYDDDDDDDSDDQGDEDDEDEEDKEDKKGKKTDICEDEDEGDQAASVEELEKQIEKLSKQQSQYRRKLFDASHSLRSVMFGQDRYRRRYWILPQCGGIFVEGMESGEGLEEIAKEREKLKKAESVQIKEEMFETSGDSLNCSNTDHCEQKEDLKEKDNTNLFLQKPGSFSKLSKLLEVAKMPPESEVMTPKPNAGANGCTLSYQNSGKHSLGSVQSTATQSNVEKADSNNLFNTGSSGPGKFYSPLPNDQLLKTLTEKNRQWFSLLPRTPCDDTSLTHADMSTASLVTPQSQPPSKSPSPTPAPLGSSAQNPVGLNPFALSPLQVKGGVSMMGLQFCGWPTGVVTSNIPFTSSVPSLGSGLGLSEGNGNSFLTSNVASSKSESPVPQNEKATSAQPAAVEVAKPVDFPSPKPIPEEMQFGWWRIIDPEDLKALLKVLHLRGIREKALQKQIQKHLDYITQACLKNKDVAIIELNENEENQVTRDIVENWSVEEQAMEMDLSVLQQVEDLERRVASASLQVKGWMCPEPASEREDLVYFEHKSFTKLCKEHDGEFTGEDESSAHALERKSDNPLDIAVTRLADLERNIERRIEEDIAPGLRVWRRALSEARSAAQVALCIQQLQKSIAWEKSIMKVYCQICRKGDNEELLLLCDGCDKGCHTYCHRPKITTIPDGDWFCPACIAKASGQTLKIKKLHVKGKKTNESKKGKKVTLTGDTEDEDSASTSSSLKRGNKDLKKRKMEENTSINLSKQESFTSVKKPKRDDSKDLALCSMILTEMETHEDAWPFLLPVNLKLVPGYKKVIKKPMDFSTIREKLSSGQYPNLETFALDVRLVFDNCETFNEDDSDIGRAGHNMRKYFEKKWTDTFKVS
#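 Complex of BAZ2B and biotin-H3K14Ac (50 nM apiece) forms over 30 min at RT, then faces library compounds up to 110 uM for another 30 min; AlphaScreen beads added, 20 min dark incubation, luminescence read.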
# JMJD2A Tudor inh: JMJD2A Tudor domain (human) inhibition | AlphaScreen JMJD2A-Tudor / H3K4me3 peptide binding | Potency, µM (series often up to 114 µM), for the others: top-dose activity change, negative = inhibition, usual class: inhibitors | 390,000 tested, 4.4% active | AID 504339; further: on the % scale 0 is the no-effect control and ±100 the full control effect; nearly all actives have a fitted effect of over 50% in size
# L3MBTL1 inh: inhibitors of human L3MBTL1; Q9Y468; AlphaScreen L3MBTL1–H3K9me1 peptide binding; Potency, µM (highest dose often 57.1 µM), without a hit: top-dose activity, negative = inhibition, hits mostly inhibitors; 230,000 tested, 0.66% active; AID 485360; further: on the % scale 0 is the no-effect control and ±100 the full control effect; nearly all actives have a fitted effect of over 60% in size
#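 First, the protein-peptide complex forms for 30 min at room temperature (L3MBTL1 50 nM, biotinylated H3K9me1 peptide 75 nM). Next, compounds are pin-transferred and incubated 30 min. Finally, AlphaScreen beads are added and read after 30 min.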
# HP1b chromo inh: HP1-beta chromodomain-methylated histone interaction inhibition; P83916; Potency, µM (top dose mostly 114 µM), for inactives: top-dose activity change, negative = inhibition, most hits filed as inhibitors; AlphaScreen HP1-beta / biotin-H3K9me3 peptide binding; AID 540317; 390,000 tested, 0.56% active; further: nearly all actives have a fitted effect of over 70% in size
#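 Compound inhibition of the preformed complex between 50 nM HP1-beta and 50 nM biotinylated H3K9me3 peptide was read by AlphaScreen. Buffer was PBS pH 7.4 with 0.01% Tween-20. Incubations ran 30 min at room temperature, with 10 ug/mL donor/acceptor beads.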
# G9a inh: G9a (human) methyltransferase inhibition; Q96KQ7; G9a H3K9 monomethylation, AlphaScreen, 2 h; Potency, µM (titrated, usually from 102 µM), without a hit: at the top dose activity, negative = inhibition, hits mostly inhibitors; 350,000 tested, 8.8% active; further: on the % scale 0 is the no-effect control and ±100 the full control effect; nearly all actives have a fitted effect of over 75% in size
#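 G9a (20 nM) was preincubated 15 min with compound, then reacted 2 h at room temperature with 500 nM biotin-H3K9 peptide and 20 µM SAM. Monomethyl-H3K9 detected by AlphaScreen using anti-H3K9me1 antibody.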
# An asterisk follows results filed as active; ? = inconclusive; · = no result shown; ! = repeats disagree; [ ] = dose if it differs, or a comment. The call rests on the fitted dose curve; in most records, active means well fitted inhibition curve with a large enough effect; inconclusive means small, poorly fitted or top-dose-only effect; inactive means no such curve, though single readings can be large or run the other way. Potency means the concentration at half of the fitted maximal effect.
SMILES,BAZ2B inh,JMJD2A Tudor inh,L3MBTL1 inh,HP1b chromo inh,G9a inh
O=C(NCCc1csc2nc(-c3cccc(F)c3)nn12)c1ccc(Br)o1,-18%,2%,·,17%[57 µM],10%[59 µM]
O=C(Cn1nnc(-c2ccccc2)n1)N/N=C/c1cccc([N+](=O)[O-])c1O,45µM*,?,1%,29%,4%
CCc1ccccc1NC(=S)N(Cc1ccc(OC)cc1)CC1CCC(C(=O)O)CC1 (stereo unspecified),9%,-1%,·,43%,-2%
Cc1sc2ncn(-n3c(C)ccc3C)c(=O)c2c1C,-1%,-33%,-1%,-8%,-2%[59 µM]
COc1ccc(N2CCN(C(=O)CCC(=O)c3cc(C)sc3C)CC2)cc1,?,?,-1%,-10%,50µM*
Cc1cc(S(=O)(=O)N2CCCC(N(C)CCc3ccccn3)C2)c(C)s1 (stereo unspecified),-17%,·,·,·,50µM*
O=C(CSc1nc2ccccc2s1)Nc1cc(C(=O)O)cc(C(=O)O)c1,5%,-20%,·,37%,25µM*
COc1ccc2nc3sc(C(=O)N4CCN(c5ccc(F)cc5)CC4)cc3cc2c1,-2%,3%,·,23%,0%[59 µM]
NS(=O)(=O)c1ccc(CNC(=S)NC2CC2)cc1,?,-7%,1%,-10%,28µM*
COc1cc(CN2CCc3ccccc3C2)ccc1O,50µM*,20µM*,0%,?,14µM*
O=C1CC(c2ccc3c(c2)OCO3)c2ccc(O)cc2O1 (stereo unspecified),·,·,·,·,26%
CCNc1ccc(C(=O)OCC(=O)N(Cc2ccccc2)C(C)(C)C)cc1[N+](=O)[O-],-30%,-32%,-3%,22%,89µM*
COc1cccc(Cn2c(=O)cnc3cnc(Oc4ccccc4)nc32)c1,·,·,·,·,11%[0.501 µM]
COc1ccc(OCC(=O)N(Cc2cccc(OC)c2)C2CCS(=O)(=O)C2)cc1 (stereo unspecified),-11%,-21%,·,5%,-2%[59 µM]
COc1ccc(CC(=O)Nc2nc(-c3ccncc3)cs2)cc1,-14%,-18%,-2%,25%,40µM*
Cc1ncc(C[n+]2csc(CCOC(=O)CC3C4CC5CC(C4)CC3C5)c2C)c(N)n1 (stereo unspecified),-29%,-8%[57.1 µM],1%,73%,50µM*
Cn1c(=O)c2c([nH]c(=S)n2CCCc2ccccc2)n(C)c1=O,28µM*,5µM*,-3%[2.29 µM],16µM*,18%[0.501 µM]
Cc1ccc(CSc2[nH]c(=O)ncc2C)cc1,-13%,-16%,·,34%,4%
CC(C)Cn1nc(NC(=O)c2ccco2)c2cc3ccccc3nc21,64%,31%,56%,89%,?
Cc1ccc2c(nc3s/c(=C/c4cccs4)c(=O)n32)c1C,·,?,-4%,-13%,7.9µM*
COc1ccccc1CNc1ncnc2c1c(-c1ccccc1)cn2-c1ccc(Br)cc1,-24%,-21%,·,30%,-29%[59 µM]
CCc1ccccc1N1CSC2=C(C#N)C(c3ccccc3F)CC(=O)N2C1 (stereo unspecified),56µM*,22µM*,-4%,?,0.79µM*
COc1ccc(C2=C(C)C(=NCCCN3CCN(c4cc(Cl)ccc4C)CC3)NS2(=O)=O)cc1,-13%,-13%,·,0%,-30%[59 µM]
COC(=O)c1cc2sccc2n1Cc1c(C)cc(C)cc1C,24%,26%,·,72%,22%[59 µM]
CC(C)(NO)/C(=N/O)c1ccc(Br)cc1,?,28µM*,2%,1%,32µM*
SMILES,BAZ2B inh,JMJD2A Tudor inh,L3MBTL1 inh,HP1b chromo inh,G9a inh
Cc1c(Cl)cnn1CC(=O)NC1C(=O)N2C(C(=O)O)=C(CSc3nnnn3C)CSC12 (stereo unspecified),56µM*,-16%,·,37%,?
Cc1ccnc(SCC(=O)N2CCc3ccccc3C2)n1,-27%,-8%,-6%,-5%,40µM*
COc1ccc2[nH]c3c(=O)n(Cc4ccc(C(=O)NCC5CCCO5)cc4)c(=S)[nH]c3c2c1 (stereo unspecified),?,10µM*,-2%,16%,1.3µM*
CC(NS(C)(=O)=O)C(c1cccs1)N1CCN(c2ccccc2)CC1 (stereo unspecified),-6%,-12%,22%,16%,20%[59 µM]
CCCCOc1ccc(C(=O)N(Cc2ccco2)Cc2ccco2)cc1,-8%,?,·,11%,-29%[59 µM]
N#Cc1c(-c2ccccc2)cc(-c2ccccc2)nc1SCC(O)CS(=O)(=O)Cc1ccc(Cl)cc1 (stereo unspecified),-14%,?,·,?,1.8µM*
CCCCOc1ccccc1CC1C(=O)Nc2ccc(Br)cc21 (stereo unspecified),-26%,-21%,·,64%,15%[59 µM]
CCOc1cc(/C=N/N=C2/NC(=O)C(CC(=O)O)S2)ccc1OCc1ccc(Cl)cc1 (stereo unspecified),56µM*,50µM*,?,-24%,-24%
c1ccc(-c2nc3cnccn3c2Nc2ccc3c(c2)OCCO3)cc1,?,45µM*,-12%,?,?
O=C(NNc1ncnc2ccccc12)c1cccc(Cl)c1,79µM*,6%,·,37%,79µM*
COc1cc(/C=C2\SC(=S)N(NC(=O)c3cccc(O)c3)C2=O)ccc1O,35µM*,?,·,45µM*,35µM*
COC(=O)c1sc(S(=O)(=O)Nc2c(C)nn(C)c2C)c(C(=O)OC)c1C,-3%,1%,?,31%,56µM*
CSc1nnc(-c2ccccc2)o1,·,2%,6%,23%,21%[59 µM]
CC(C)(CN1CCOCC1)NS(=O)(=O)c1ccccc1,9%,3%,6%,57%,·
COc1cc2c(cc1OC)/C(=C/C(=O)c1ccc(OC)c([N+](=O)[O-])c1)NCC2,-1%,-22%,·,15%,8%
Cc1ccc(OCC(=O)N/N=C/C=C/c2ccco2)cc1,-28%,?,?,-5%,-23%[59 µM]
Cc1cc(C(=O)Nc2sc(C)c(C)c2C#N)no1,1%,-12%,15%,11%,?
CN(C)CCC=C1c2ccccc2C=Cc2ccccc21,-20%,-26%,-7%,38%,14µM*!
CCOC(=O)N1CCN(Cc2nc3ccc([N+](=O)[O-])cc3c(=O)n2-c2ccc(OC)cc2OC)CC1,-20%,-29%,·,?,?
COc1ccccc1CNC(=O)CCCn1c(=O)c2cccn2c2ccccc21,4%,-31%,·,88%,9%[59 µM]
Cc1c(/C(O)=C2/C(=O)C(=O)N(CCN3CCOCC3)C2c2ccccn2)cnn1-c1ccccc1 (stereo unspecified),25µM*,50µM*,-14%,37%,7.9µM*
CCCOc1ccc(-c2cc(C(F)(F)F)c(C#N)c(SCCC(=O)O)n2)cc1,?,79µM*,·,-17%,-6%[59 µM]
CCN(CC)C(=O)c1sc2nc(-c3ccccn3)[nH]c(=O)c2c1C,·,28µM*,·,25%,·
O=C(CN1CCCCCC1)N/N=C/c1cccc(Cl)c1Cl,56µM*,10µM*,0%,?,?
Cc1onc(-c2ccccc2)c1-c1ccc(S(N)(=O)=O)cc1,-4%,-2%,·,54%,-27%[2.33 µM]
CCN(CC)CCOC(=O)c1ccc(NC(=O)c2cc3cccc(OC)c3oc2=O)cc1,-13%,-28%,·,12%,?
Cc1cc(C)cc(-n2cnc3cc(C(=O)NC4CCCCCC4)ccc32)c1,-14%,-34%,·,8%,-27%[59 µM]
CO[C@@]1(NC(=O)Cc2cccs2)C(=O)N2C(C(=O)O)=C(COC(N)=O)CS[C@@H]21,50µM*,56µM*,?,14%,?
